# Assay results published in PubChem BioAssay.
# Calls of active or inactive are those of the source.
# Tests used:
# [1] = binders of probe aFSTL3 on microarray, primary screen, stem cell growth factor project, biochemical, small-molecule microarray, fluorescence 635/667 (AID 1064); conditions: higher = more signal;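 also: measures binding of the biotinylated anti-FSTL3 antibody to printed compounds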
# [2] = binders from COS7 lysate, DM2A8 probe, primary screen, torsin A project, cell lysate, small-molecule microarray, fluorescence 635/667 (AID 1065); conditions: higher = more signal, COS7 lysate expressing mutant human TOR1A
# [3] = binders of probe aFGF2 on microarray, primary screen, stem cell growth factor project, biochemical, small-molecule microarray, fluorescence 635/667 (AID 1067); conditions: higher = more signal;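 also: measures binding of biotinylated aFGF2 protein to printed compounds on slides; z-score merges feature fluorescence and signal-to-noise across triplicate slides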
# [4] = binders of probe aFGF10 on microarray, primary screen, stem cell growth factor project, biochemical, small-molecule microarray, fluorescence 635/667 (AID 1071); conditions: higher = more signal;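 also: score merges 667 nm spot intensity and signal to noise from triplicate slides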
# [5] = molecular target: Neurogenic locus notch homolog protein 2 (Homo sapiens) (UniProt Q04721); experiment: Notch2 binders on small-molecule microarrays, primary screen, biochemical, small-molecule microarray, 635 nm fluorescence, stem cell growth factors (AID 1073); conditions: Notch2 binding, higher = more signal
# [6] = molecular target: Pro-neuregulin-1, membrane-bound isoform (Homo sapiens) (UniProt Q02297); experiment: NRG1 binders on small-molecule microarrays, primary screen, psychiatric disease protein project, biochemical, small-molecule microarray, fluorescence 635/667 (AID 1075); conditions: NRG1 binding, 635 nm fluorescence, higher = more signal;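 also: score combines 667 nm spot fluorescence with signal to noise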
# [7] = tested on: Neuregulin-1 EGF-like domain; experiment: binders of neuregulin-1 EGF-like domain, primary screen, biochemical, small-molecule microarray, 635 nm fluorescence (AID 1081); conditions: small-molecule microarray binding, higher = more signal;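 also: binding of the protein to compounds printed on small-molecule microarray slides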
# [8] = FRG1 promoter luciferase signal modulators, primary screen, FRG1 inhibition for FSHD, cell-based, C2C12 myotubes, firefly/Renilla luciferase, luminescence (AID 1084); conditions: higher = more signal, called active from +8 up or from −8 down
# [9] = binders of probe aFST on microarray, primary screen, stem cell growth factor project, biochemical, small-molecule microarray, fluorescence 635/667 (AID 1086); conditions: higher = more signal;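 also: score merges 667 nm fluorescence with signal-to-noise of each printed compound spot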
# [10] = binders of probe aHhip on microarray, primary screen, stem cell growth factor project, biochemical, small-molecule microarray, fluorescence 635/667 (AID 1087); conditions: higher = more signal;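 also: score merges spot fluorescence at 667nm with spot signal to noise ratio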
# Neurogenic locus notch homolog protein 2 (Homo sapiens), sequence (Q04721 whole entry, looked up, canonical isoform): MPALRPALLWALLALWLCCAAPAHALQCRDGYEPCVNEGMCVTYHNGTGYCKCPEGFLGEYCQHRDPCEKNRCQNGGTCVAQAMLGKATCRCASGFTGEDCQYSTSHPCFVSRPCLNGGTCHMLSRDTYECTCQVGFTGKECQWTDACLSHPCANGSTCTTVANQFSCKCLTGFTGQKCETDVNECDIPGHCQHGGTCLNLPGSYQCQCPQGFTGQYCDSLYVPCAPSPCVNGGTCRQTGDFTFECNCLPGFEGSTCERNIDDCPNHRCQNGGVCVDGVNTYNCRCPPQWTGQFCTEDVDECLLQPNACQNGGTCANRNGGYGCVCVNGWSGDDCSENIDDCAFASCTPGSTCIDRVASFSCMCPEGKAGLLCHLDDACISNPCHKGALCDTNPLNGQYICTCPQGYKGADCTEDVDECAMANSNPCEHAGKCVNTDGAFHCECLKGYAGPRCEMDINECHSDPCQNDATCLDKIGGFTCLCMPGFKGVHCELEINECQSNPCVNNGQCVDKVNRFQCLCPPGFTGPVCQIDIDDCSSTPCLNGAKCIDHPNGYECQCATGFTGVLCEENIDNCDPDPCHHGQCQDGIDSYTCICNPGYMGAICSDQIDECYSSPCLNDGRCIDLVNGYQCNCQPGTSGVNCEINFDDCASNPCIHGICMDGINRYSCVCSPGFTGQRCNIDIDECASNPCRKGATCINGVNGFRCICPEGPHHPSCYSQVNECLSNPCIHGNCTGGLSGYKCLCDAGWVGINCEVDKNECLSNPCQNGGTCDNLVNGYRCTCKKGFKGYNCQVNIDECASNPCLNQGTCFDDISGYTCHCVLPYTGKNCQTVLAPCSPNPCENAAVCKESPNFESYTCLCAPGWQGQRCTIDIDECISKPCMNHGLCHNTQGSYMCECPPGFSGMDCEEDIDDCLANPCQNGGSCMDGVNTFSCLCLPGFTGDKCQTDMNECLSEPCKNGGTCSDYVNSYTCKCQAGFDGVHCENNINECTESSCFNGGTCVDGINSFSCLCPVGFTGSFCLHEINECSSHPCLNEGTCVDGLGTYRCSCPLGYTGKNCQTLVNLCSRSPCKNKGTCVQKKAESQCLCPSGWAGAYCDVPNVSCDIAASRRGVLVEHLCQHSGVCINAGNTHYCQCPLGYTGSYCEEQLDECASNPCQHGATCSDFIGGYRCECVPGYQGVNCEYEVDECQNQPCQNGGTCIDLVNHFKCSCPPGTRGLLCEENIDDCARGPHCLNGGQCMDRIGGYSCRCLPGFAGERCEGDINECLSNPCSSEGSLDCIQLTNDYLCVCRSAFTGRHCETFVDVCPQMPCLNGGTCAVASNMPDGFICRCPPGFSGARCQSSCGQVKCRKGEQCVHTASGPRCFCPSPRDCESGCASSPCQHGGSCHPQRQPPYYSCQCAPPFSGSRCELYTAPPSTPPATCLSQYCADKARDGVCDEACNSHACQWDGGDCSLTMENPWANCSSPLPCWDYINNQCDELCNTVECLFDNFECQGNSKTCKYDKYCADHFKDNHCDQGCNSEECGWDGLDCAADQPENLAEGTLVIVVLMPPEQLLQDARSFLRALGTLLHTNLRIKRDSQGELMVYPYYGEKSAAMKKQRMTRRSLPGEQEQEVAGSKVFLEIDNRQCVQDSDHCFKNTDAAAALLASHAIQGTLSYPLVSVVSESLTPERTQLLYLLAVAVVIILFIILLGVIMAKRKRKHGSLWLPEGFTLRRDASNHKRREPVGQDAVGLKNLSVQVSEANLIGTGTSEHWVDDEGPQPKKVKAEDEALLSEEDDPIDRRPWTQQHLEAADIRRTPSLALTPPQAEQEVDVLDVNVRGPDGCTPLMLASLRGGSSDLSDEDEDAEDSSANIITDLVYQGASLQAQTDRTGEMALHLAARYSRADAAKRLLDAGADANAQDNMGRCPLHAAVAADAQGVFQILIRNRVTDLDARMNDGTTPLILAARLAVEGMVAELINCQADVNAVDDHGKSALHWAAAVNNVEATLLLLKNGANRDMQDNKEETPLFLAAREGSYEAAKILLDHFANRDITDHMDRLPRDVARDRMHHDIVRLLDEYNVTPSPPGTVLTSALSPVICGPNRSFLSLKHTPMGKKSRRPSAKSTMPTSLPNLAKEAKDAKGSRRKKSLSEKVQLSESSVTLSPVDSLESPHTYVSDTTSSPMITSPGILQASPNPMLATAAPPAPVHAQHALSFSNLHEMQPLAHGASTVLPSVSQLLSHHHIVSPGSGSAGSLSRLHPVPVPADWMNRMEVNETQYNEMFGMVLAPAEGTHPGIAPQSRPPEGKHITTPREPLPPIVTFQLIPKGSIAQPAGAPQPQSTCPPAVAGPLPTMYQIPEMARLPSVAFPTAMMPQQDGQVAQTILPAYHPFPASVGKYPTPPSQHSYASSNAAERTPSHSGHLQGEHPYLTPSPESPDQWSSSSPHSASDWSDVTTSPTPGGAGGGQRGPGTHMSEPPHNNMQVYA
# Pro-neuregulin-1, membrane-bound isoform (Homo sapiens), sequence (Q02297 whole entry, looked up, the tested form may be a part, canonical isoform): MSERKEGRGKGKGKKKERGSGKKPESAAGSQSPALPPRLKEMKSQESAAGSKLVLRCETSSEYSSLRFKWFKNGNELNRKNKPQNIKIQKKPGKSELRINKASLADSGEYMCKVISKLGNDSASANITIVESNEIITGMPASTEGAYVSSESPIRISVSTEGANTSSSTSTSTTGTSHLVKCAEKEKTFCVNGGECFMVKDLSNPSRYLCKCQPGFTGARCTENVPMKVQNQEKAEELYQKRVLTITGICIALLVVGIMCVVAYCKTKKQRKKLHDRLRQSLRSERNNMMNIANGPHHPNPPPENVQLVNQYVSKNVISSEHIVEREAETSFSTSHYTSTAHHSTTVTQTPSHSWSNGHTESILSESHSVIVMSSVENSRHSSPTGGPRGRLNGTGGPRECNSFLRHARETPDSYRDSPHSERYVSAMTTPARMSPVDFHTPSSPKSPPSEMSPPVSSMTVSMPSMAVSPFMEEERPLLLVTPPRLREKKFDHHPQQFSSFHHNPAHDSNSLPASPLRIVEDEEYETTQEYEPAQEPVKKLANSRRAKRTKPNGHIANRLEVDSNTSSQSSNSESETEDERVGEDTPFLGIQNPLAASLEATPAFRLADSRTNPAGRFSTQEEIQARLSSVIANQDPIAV
Structure (SMILES),composite z-score [1],composite z-score [2],composite z-score [3],composite z-score [4],composite z-score [5],composite z-score [6],composite z-score [7],z-score [8],composite z-score [9],composite z-score [10]
COCCOC(=O)N1C(=O)[C@@]2(c3cc(C#CCNC(N)=O)ccc31)[C@H](C(=O)N1CCN(c3ncccn3)CC1)[C@H]1C(=O)O[C@H](c3ccccc3)[C@H](c3ccccc3)N1[C@@H]2c1ccccc1OCCO,0.397,0.242,0.0811,0.947,1.12,0.727,1.09,-0.311 (inactive),1.28,-0.204
[N-]=[N+]=NCc1ccccc1[C@@H]1OC(c2ccc(OCCCO)cc2)=N[C@]1(Cc1ccccc1)C(=O)N1CCCCC1,0.49,1.1,0.0703,1.05,1.5,1.18,1.12,-1.03 (inactive),1.49,0.212
CC(C)C(=C=CC[C@@H](O)c1ccccc1OCCO)C[C@@H](O)c1ccccn1,-0.438,-0.0682,-0.153,0.477,0.0623,0.0795,1.19,-0.306 (inactive),0.272,0.176
COCCOC(=O)N1C(=O)[C@@]2(c3cc(C#CCNC(N)=O)ccc31)[C@H](C(=O)N1CCc3cc(OC)c(OC)cc3C1)[C@H]1C(=O)O[C@H](c3ccccc3)[C@H](c3ccccc3)N1[C@@H]2c1ccc(OCCO)cc1,-0.222,0.388,-0.0293,0.392,0.578,0.0155,0.172,0.363 (inactive),0.536,0.12
CC(C)(C)N1CC=CC23O[C@@H]4/C=C\CCCOC(=O)C4[C@H]2C(=O)N(CCO)[C@@H]3C1=O (stereo not given in full),0.29,-1.05,-0.045,0.588,-0.931,0.208,0.938,0.911 (inactive),-0.681,-0.236
Cc1ccc(S[C@]2(C(=O)O)CC(=O)N(C3Cc4ccccc4C3)[C@@H]2c2ccc(CO)cc2I)cc1,1.43,-0.269,-0.0692,0.117,-0.634,0.899,0.78,0.788 (inactive),-0.154,-0.0581
CC(C)c1ccc(NN2C(C(O)c3c(F)cccc3Cl)C=CC3C(=O)N(c4ccccc4)C(=O)C32)cc1 (stereo not given),1.07,0.177,0.0923,0.653,1.52,1.31,0.973,2.73 (inactive),1.68,-0.139
COCCCNC(=O)[C@@]1(CCC(=O)OC(C)(C)C)N=C(c2ccc(OCCCO)cc2)O[C@H]1c1ccccc1CN=[N+]=[N-],-0.073,-0.158,-0.0724,0.527,1.67,1.59,1.27,2.42 (inactive),1.53,0.238
COc1cc2c(cc1OC)CN(C(=O)[C@@H]1[C@H]3C(=O)O[C@H](c4ccccc4)[C@H](c4ccccc4)N3[C@H](c3ccccc3OCCO)[C@@]13C(=O)Nc1ccc(C#CCNC(N)=O)cc13)CC2,0.309,0.586,0.0564,0.837,0.936,0.852,1.07,0.297 (inactive),0.237,-0.074
C=CCC(OC(C)=O)[C@@H]1[C@@H](N(Cc2cccc3ccccc23)C(=O)c2ccc(C)cc2)c2cc(OCCCO)ccc2N1C(=O)Cc1ccc(OC)cc1 (stereo not given in full),-0.186,0.307,-0.117,0.29,0.0151,0.0635,-0.391,-1.71 (inactive),0.146,-0.0994
CCN(CC)c1ccc(N2CC=CC34O[C@@H]5/C=C\CCCOC(=O)C5[C@H]3C(=O)N(C(CO)C(C)C)[C@@H]4C2=O)cc1 (stereo not given in full),0.0964,-1.2,-0.159,-0.381,-0.686,1.78,0.897,0.455 (inactive),-0.406,0.0142
CC(C)N1C(=O)[C@@]2(c3ccc([N+](=O)[O-])cc3)CC(=O)N(CC34CC5CC(CC(C5)C3)C4)[C@@H]2c2ccc(CO)cc21,-0.448,-1.26,-0.188,-0.373,-1.16,-0.34,-0.867,0.63 (inactive),-0.39,-0.164
COC(=O)[C@@]1(Cc2ccccc2)[C@H]2c3cc(C(=O)N(C)C)n(Cc4cc(C)n(C)n4)c3C[C@H]2CN1C(=O)c1ccccc1,0.512,0.403,-0.221,-0.0117,1.69,1.51,1.27,0.0005 (inactive),1.51,0.628
COC(=O)[C@@]1(Cc2ccccc2N=[N+]=[N-])COC(c2ccc(OCCCO)cc2)=N1,1.34,2.03,-0.0706,-0.282,0.0164,1.24,1.21,-0.904 (inactive),0.498,0.0176
COc1ccc(CCNC(=O)[C@@]2(Sc3ccc(C)cc3)CC(=O)N(Cc3ccccc3Cl)[C@@H]2c2ccc(CO)cc2I)cc1,0.91,-0.548,-0.105,0.0404,-1.02,1.2,0.883,-2.03 (inactive),-0.299,0.0695
COCCOC(=O)N1C(=O)[C@@]2(c3cc(C#CCNC(N)=O)ccc31)[C@H](c1ccc(O)cc1)N1[C@H](c3ccccc3)[C@H](c3ccccc3)OC(=O)[C@H]1[C@@H]2C(=O)Nc1nc2ccccc2s1,0.764,0.172,-0.0736,0.826,1.27,0.787,0.297,-0.0332 (inactive),0.522,-0.0994
C=C[C@H](COC(C)=O)N(Cc1ccc(OC(C)=O)c(OC)c1)S(=O)(=O)c1ccc(Br)cc1,-0.0411,1.46,0.125,0.311,0.86,0.785,1.14,-3.46 (inactive),0.413,-0.0024
NCCCCCNC(=O)[C@H]1C[C@H]2C(=O)NCC(=O)N2[C@H]1c1cccc(OCCO)c1,0.257,0.759,-0.0337,-0.0838,0.709,1.17,1.43,1.11 (inactive),0.95,0.165
[N-]=[N+]=NCc1ccccc1C[C@]1(C(=O)O)N=C(c2ccc(OCCCO)cc2)O[C@H]1c1ccccc1CN=[N+]=[N-],-0.0279,0.169,-0.0474,0.396,0.591,1.53,1.16,-1.66 (inactive),0.467,-0.239
COC(=O)[C@@]1(Cc2ccc(F)cc2)[C@H]2c3cc(C(=O)N(C)C)n(CCc4ccccn4)c3C[C@H]2CN1C(=O)c1ccccc1,0.681,0.466,0.723,0.759,1.52,0.183,1.09,1.98 (inactive),2.35,0.178
O=C(OCCF)C1=CCC(c2cccc(Cl)c2)O1 (stereo not given),-0.422,0.0213,-0.0907,0.193,0.926,-0.0442,1.03,-1.68 (inactive),0.5,-0.226
CC(C)(C)OC(=O)CC[C@]1(C(=O)N2CCCCC2)N=C(c2ccc(OCCCO)cc2)O[C@H]1c1ccccc1N=[N+]=[N-],1.14,0.933,-0.0328,0.877,1.32,1.42,1.3,-0.275 (inactive),1.24,0.0818
CC(=O)NCCCC[C@@H]1NC(=O)[C@@H]2C[C@H](C(=O)NCCCCCCNC(=O)CS)[C@H](c3ccc(O)cc3)N2C1=O,0.219,0.463,-0.0985,-0.1,-0.498,1.49,1.27,1.5 (inactive),-0.715,-0.0645
O=C(NCc1ccccc1)[C@]1(CCS(=O)(=O)c2ccccc2)N=C(c2ccc(OCCCO)cc2)O[C@@H]1c1ccccc1,0.0169,0.938,0.0485,1.05,1.68,1.48,1.18,-2.35 (inactive),1.31,-0.378
CCOC(=O)C1=CC[C@@H](c2ccccc2Cl)N(S(=O)(=O)c2ccc(C)cc2)C1,0.091,-0.507,0.102,0.435,1.3,1.31,0.828,-3 (inactive),0.802,0.0373
CC(=CC1CCCCC1)[C@@H](NC(=O)c1ccc(C(F)(F)F)cc1)c1ccc(-c2ccccc2)cc1,0.21,-0.259,0.0083,-0.0821,0.0836,1.02,-0.54,0.235 (inactive),0.112,0.57
